From PubChem
This is a sample that favours compounds with a hit; in the whole collection about 4.9% have one here.
HSF1 inhib = HSF1 inhibition; NIH3T3-HGL HSE-luciferase, MG132-induced, luminescence 8 h; stronger effect = lower value; activity change, negative = inhibition, % at 7.5 µM (by protocol); actives 0.77% (n = 300,000);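 active means more than half of replicate wells show activity change below -50%, luminescence cut by over half; inconclusive means some wells, but at most half, below -50%; inactive means no replicate well below -50%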;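 further: luciferase reports HSF-1 transcriptional activity via heat shock element; 0% = median of DMSO wells and -100% = zero luminescence signal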
HSP90 refold inh = blocks HSP90-mediated luciferase refolding in reticulocyte lysate; Rabbit reticulocyte lysate, luciferase refolding luminescence, 3 h; inhibition, % at 5.6 µM; actives 0.91% (n = 290,000);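 active means inhibition above the screen-wide mean plus 3 SD, computed separately per campaign, cut at about 16% in these data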;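 further: 0% = DMSO wells and 100% = 60 µM geldanamycin wells; inhibitors lower the luminescence because luciferase stays unfolded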
Platelet DG rel = modulates dense granule release in human platelets; human platelet-rich plasma, SFLLRN dense granule ATP release, luminescence; inhibition, %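 (compounds screened at 7.5 µM in platelet-rich plasma)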; actives 0.22% (n = 300,000);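 active means mean replicate score, as percent of positive control, at or above 50; inconclusive means mean below 50 but at least one replicate at or above 50; inactive means mean and every replicate below 50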
MPTP block = inhibitors of mitochondrial permeability transition pore; AID 602449; actives 1.4% (n = 360,000); isolated mouse mitochondria, Ca2+ swelling absorbance, 30 min; inhibition, % at 10 µM;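 active means inhibition of 50% or more, scaled per plate between neutral and stimulator controls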;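 further: 0% = DMSO wells given calcium and 100% = 1 mM EGTA wells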
dFosB activator = activators of mouse delta FosB homodimer. activation, % at 25 µM. AID 493131. purified delta FosB, TAMRA-CDK5 oligo fluorescence polarization; percent of positive-control signal above neutral wells. P13346. actives 0.99% (n = 340,000);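 active means mean activation above about 17%, with every replicate also reaching it, limit read from the data, passing the limit was not always enough; inconclusive means only one of the two conditions met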
Target sequence (P13346 whole entry, looked up): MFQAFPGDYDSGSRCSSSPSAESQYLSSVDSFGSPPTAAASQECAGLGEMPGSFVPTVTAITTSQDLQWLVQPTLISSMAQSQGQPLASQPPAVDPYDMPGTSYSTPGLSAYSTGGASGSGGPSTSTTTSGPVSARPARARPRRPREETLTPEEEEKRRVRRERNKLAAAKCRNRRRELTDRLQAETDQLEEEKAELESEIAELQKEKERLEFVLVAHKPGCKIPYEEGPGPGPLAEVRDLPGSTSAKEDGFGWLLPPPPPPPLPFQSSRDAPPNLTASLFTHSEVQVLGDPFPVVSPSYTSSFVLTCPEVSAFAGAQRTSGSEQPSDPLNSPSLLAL
HSF1 activator = increases HSF-1 driven luciferase reporter signal | NIH3T3-HGL HSF-1 luciferase reporter, MG132, 8 h; 100% = twice DMSO control signal | activation, % at 9 µM | actives 1.7% (n = 300,000) | AID 504408;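 active means mean replicate activation of at least 50% with a set share of replicates each reaching 50%; inconclusive means only one of those two conditions met; inactive means mean below 50% and too few replicates reaching it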;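 further: 0% = median of the neutral control wells and 100% = twice that signal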
HSP90 inh confirm = confirmation of HSP90 inhibitors; shares compounds with HSP90 refold inh; rabbit reticulocyte lysate, luciferase refolding luminescence, 3 h; inhibition, % at 5.9 µM; actives 64% (n = 2,300); in the data active means inhibition above about 18%;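 further: 0% = vehicle wells and 100% = reference inhibitor wells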
luciferase ctr = counter-screen for HSP90 inhibitors: inhibitors of firefly luciferase | shares compounds with HSP90 refold inh | purified native firefly luciferase, luminescence | inhibition, % at 5.9 µM | actives 48% (n = 2,300);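 active means inhibition above the mean inhibition of all tested sample wells plus 3 SD, cut at about 10% in these data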;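 further: 0% = DMSO with luciferase and 100% = wells lacking luciferase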
* hit, by the source's call; ? = inconclusive; / = no result given.

SMILES | HSF1 inhib | HSP90 refold inh | Platelet DG rel | MPTP block | dFosB activator | HSF1 activator | HSP90 inh confirm | luciferase ctr
c1cncc(CNCc2ccco2)c1 | -7 | 3 | -3 | -1 | 10 | -5 | / | /
Cc1nc(N)c(C#N)c(-c2ccccc2)c1C | -7 | -5 | 2 | 0 | -4 | 6 | / | /
Cc1cccc(NC(=O)Nc2ccc(S(N)(=O)=O)cc2)c1 | -1 | 0 | 1 | -1 | / | 11 | / | /
COc1cccc(CNC(=O)C2CCN(c3nn4c(=O)cc(C)nc4s3)CC2)c1 | 1 | -1 | 2 | -1 | -7 | 10 | / | /
Oc1ccc(Cl)cc1CNc1cnc2ccccc2c1 | 16 | -4 | -4 | 10 | -19 | 36 | / | /
Cc1ccc(NC(=O)CCn2c(=O)[nH]c3ccsc3c2=O)cc1F | 6 | -1 | -4 | 0 | 3 | 10 | / | /
COc1ccc(-c2ccc(-c3nnn(CC(C)=O)n3)cc2)cc1 | 25 | 5 | 0 | 3 | -2 | 42 | / | /
O=C(Cc1coc2cc3c(cc12)CCC3)OCC(=O)N1CCCC1=O | -47 | 27* | 2 | -1 | -8 | -49 | 12 | -19
O=C(CSc1nnc(CNC(=O)c2cccs2)o1)Nc1ccccc1C(F)(F)F | 0 | -3 | 3 | -1 | 0 | -8 | / | /
CC(=O)Nc1ccc(-n2c(=O)c3ccccc3c3ccccc3c2=O)cc1 | 24 | 24* | 10 | -1 | -4 | 36 | 9 | -1
O=C(Cc1ccc(F)cc1)Nc1nnc(-c2ccc(F)cc2)o1 | -5 | 5 | -9 | -2 | 9 | 7 | / | /
Cc1ncc(C[n+]2csc(CCOC(=O)C34CC5CC(CC(C5)C3)C4)c2C)c(N)n1 | 3 | 50* | 2 | -1 | -12 | 11 | 1 | -4
COCOCCn1cc(CN2CCS(=O)(=O)N(Cc3ccc(-c4ccncc4)cc3)C(CC(C)C)C2=O)nn1 (configuration not stated) | / | / | / | 0 | / | / | / | /
COc1ccccc1CNC(=O)CN1CCN(S(=O)(=O)c2cccs2)CC1 | 3 | 2 | -4 | 0 | 2 | 0 | / | /
COCCN(CC(=O)Nc1cccc(C)c1C)C(=O)c1oc2c(Cl)cccc2c1C | / | / | / | -1 | -14 | / | / | /
CCCS(=O)(=O)NC(=O)C1(C)CCCN(C(=O)c2ccncc2)C1 (configuration not stated) | / | / | / | 1 | / | / | / | /
CC1Cc2cc(/C(O)=C3/C(=O)C(=O)N(CCCn4ccnc4)C3c3ccco3)ccc2O1 (configuration not stated) | / | 42* | / | -2 | -3 | / | 40* | 39*
O=C(O)/C=C/c1ccc([N+](=O)[O-])o1 | 8 | -1 | -4 | 1 | -11 | -3 | / | /
CC(C)(C)c1cc(NC(=O)c2cccs2)no1 | 18 | 21* | 12 | -1 | -6 | 22 | 36* | 13*
CCOC(=O)c1csc(NC(=O)c2ccc(S(=O)(=O)N(C)C)cc2)n1 | -2 | 25* | -3 | 0 | 1 | -5 | 37* | -7
CCCNC(=S)Nc1ccc(Br)cc1 | 2 | -1 | 13 | 0 | -1 | 4 | / | /
CCn1cc(C(=O)NC2CCc3ccccc32)c(=O)c2ccc(C)nc21 (configuration not stated) | -6 | 27* | -2 | / | / | 20 | -3 | -9
COc1cccc(-c2cnc(C(O)c3ccc(-c4ccccc4)cc3)[nH]2)c1 (configuration not stated) | / | / | / | 2 | / | / | / | /
O=C(Nc1ccc2c(c1)OCO2)c1ccc(Cl)cc1Cl | 26 | 24* | -10 | 0 | -2 | 53* | 37* | 22*
C#CCOc1c(Br)cc(/C=N/O)cc1OCC | -4 | 15 | 10 | 0 | 3 | -6 | / | /
SMILES | HSF1 inhib | HSP90 refold inh | Platelet DG rel | MPTP block | dFosB activator | HSF1 activator | HSP90 inh confirm | luciferase ctr
O=C(Nc1ccc2c(c1)OCCO2)c1ccc(Cl)cc1Cl | 32 | 33* | 2 | 0 | -5 | ? | 40* | 30*
COc1cc2cc(C(=O)Nc3ccc4c(c3)OCCO4)[nH]c2cc1OC | -72* | 36* | -2 | -2 | -6 | -74 | 62* | 58*
Cn1c2ccccc2c(=O)c2ccc(C#CC3(O)CCCCC3)cc21 | -65* | 59* | 0 | 0 | -4 | -66 | 66* | 65*
Cc1ccc(S(=O)(=O)/N=C(\c2ccccc2)N(C)S(=O)(=O)c2ccccc2)cc1 | 2 | -2 | 8 | 1 | -1 | 15 | / | /
O=C(CN1C(=O)c2cccnc2Oc2ccc(Cl)cc21)Nc1ccccc1F | 8 | 36* | 1 | -2 | -1 | 4 | -7 | -18
CC(C)N1CC2(CC(c3ccccc3C(F)(F)F)=NO2)CN1C(=O)c1ccc(C(C)(C)C)cc1 (configuration not stated) | / | / | / | 0 | / | / | / | /
O=C(NCCc1ccccc1)c1ccccc1NC(=O)C1CCCCC1C(=O)O (configuration not stated) | 22 | 47* | -8 | / | / | 44 | 2 | -9
COc1ccc(CCNC(=O)CN(Cc2ccc(Cl)cc2)S(C)(=O)=O)cc1OC | -1 | -1 | -5 | -2 | -7 | 2 | / | /
Cc1ccc2nc(-c3ccc4c(c3)OCCO4)cn2c1 | -6 | 93* | 3 | 0 | -10 | -2 | 94* | 90*
O=C1C=CC(=O)N1 | / | / | / | -1 | 2 | / | / | /
CCC(C)[C@H](Nc1nc(-c2ccccc2)nc2c1oc1ccccc12)C(=O)O (some centres not stated) | -3 | -4 | 14 | -2 | -4 | -26 | / | /
Cc1ccc(OCCCC(=O)N(C)CC(=O)Nc2c(C)cccc2C)cc1 | / | / | / | 1 | / | / | / | /
Cc1[nH]n(-c2ccccc2)c(=O)c1N=Nc1ccc(C(N)=O)cc1 | -1 | 25* | 11 | 4 | -6 | -9 | 39* | -5
Cc1ccc(C)c(Cn2nnc3c(=O)[nH]c(C4CCN(S(=O)(=O)c5ccc(S(=O)(=O)N(C)C)cc5)CC4)nc32)c1 | 0 | 22* | 1 | 0 | 6 | 0 | 19* | -2
CCCn1c(N)c(N(CCOC)C(=O)c2ccc(-c3ccc(Cl)cc3)o2)c(=O)[nH]c1=O | -2 | / | 2 | -1 | -5 | 5 | / | /
O=C1OCC(CO)(CO)N=C1NNc1ccccc1[N+](=O)[O-] | -19 | 21* | -7 | 3 | 1 | -32 | 9 | 4
CCOc1ccc(OCc2ccc(C(=O)N3CCc4ccccc4C3)o2)cc1 | 8 | 24* | -4 | 1 | -7 | 15 | 33* | -18
Cc1ccc(-c2nc(-c3ccncc3)no2)c(Cl)c1 | 19 | 28* | 2 | 0 | -10 | 40 | 48* | 47*
COc1ccc2cc(C(=O)N3CCc4ccccc43)[nH]c2c1 | 44 | 22* | -1 | 1 | 0 | 52* | 14 | -2
